Molecules are shown by their SMILES. The campaign covered roughly 68,000 compounds. About 2,700 (4%) showed an effect of 50% or more. What follows is part of a selection rich in strong results, with near analogues and random picks from the rest.

The assay deals with Plasmodium berghei. In words: Screen against P. berghei liver stage (PbLuc), transformed with Luciferase, at 2uM. In kind it is functional, HepG2. As to conditions: tested at 2 uM.
As to `COC[C@@]12CCO[C@@H]1CCN(C(=O)Cc1ccccc1F)C2`, the INHIBITION is given as -26.85%. `CC(C)OCc1cccc(NC(=O)N(C)Cc2ncnn2C)c1`: the INHIBITION came out at 31.51%. On to `c1cncc(-c2nccc(CN3CCC(N4CCCCC4)CC3)n2)c1`, for which the INHIBITION is given as 25.72%.

For `CC(C1CC1)N(C)C(=O)c1ccc(-n2ncc(C#N)c2N)cc1` (stereo unspecified), the INHIBITION is 26.2%. For `Cc1ccc(CN2CC[C@H]3[C@H]2CC(=O)N3c2ccsc2)o1`, the INHIBITION is listed as 43.05%. Then `Clc1ccccc1C1(c2ccnc(-c3ccncc3)n2)CCNCC1`, with -14.84%; and `CN(C)C(=O)CO[C@@H]1CN(Cc2ccccc2)[C@@H]2CCCO[C@@H]21`, with 52.66%. Then `CN1CCCC(CCC(=O)NCCCn2ncc3ccccc32)C1` (stereo unspecified), with 46.95%. To `Cc1ccc(CN(C)C(C(=O)O)c2ccc3c(c2)OCO3)o1` (stereo unspecified) belongs -39.01%; to `CCN(CC)c1ncc(Cl)c(C(=O)NC2CCC(O)CC2)n1` (stereo unspecified), -2.22%. On to `CC(=O)NCCc1ccc(S(=O)(=O)Nc2ccc(C)cc2F)s1`, for which the INHIBITION was 22.16%.

In the case of `Cc1ccc(C(=O)Oc2cc(=O)n3cccc(C)c3n2)cc1`, the INHIBITION was -38.95%. In the case of `Cc1ccc(CN2CCc3nnc(CN4CCCC4=O)n3CC2)s1`, the INHIBITION was 60.6%.

For the molecule `Cc1csc2c(=O)n3c(nc12)CCN(C(=O)c1ccnn1C)CC3`, the INHIBITION was 19.07%. To `CC(C)n1ccnc1CN1CCOC(C)(C(=O)N2CCOCC2)C1` (stereo unspecified) belongs 13.58%; to `c1cnc(N2CCC3(CCN(CC4CCOC4)CC3)CC2)nc1` (stereo unspecified), 42.27%.

With `Cc1cccnc1CN1CCOC(Cc2cccc3ccccc23)C1` (stereo unspecified), the INHIBITION is 31.05%. For the molecule `N#CCCN(c1ccc(F)cc1)S(=O)(=O)CC1CCCCO1` (stereo unspecified), the INHIBITION is listed as -7.39%. As for `Cc1n[nH]c(C)c1C1CCCN1C(=O)c1coc(Br)c1` (stereo unspecified), the INHIBITION was found to be 28.43%. For the molecule `COC(=O)NCC1CCC2(CCNCC2)O1` (stereo unspecified), the INHIBITION amounted to 61.7%. Turning to `COc1cccc([C@H]2CN(C(C)=O)[C@@H]3CCN(Cc4ccsc4)C[C@H]23)c1`, the INHIBITION worked out at -24.17%. In the case of `COc1ccc(C2=Nn3c(CCCN)nnc3-c3ccccc3C2)cc1`, the INHIBITION is reported as 6.9%. Then `Cc1cc(C(=O)N2C[C@H](C(C)C)[C@@H](N(C)C)C2)cs1`, with 68.66%. On to `CCN(C)C[C@@H]1CN(Cc2cccc(Cl)c2)C[C@@H]1CO`, for which the INHIBITION came out at 38.97%. Turning to `COc1ccc(OCc2nc(C(=O)N3CCCNC(=O)C3)co2)cc1`, the INHIBITION came to 22.84%.

`CCc1nnc(Nc2cccc(C3CCN(C)CC3)n2)s1`: the INHIBITION is on record as 7.64%. To `CC/C=C(/C)C(=O)NS(=O)(=O)c1ccc(C#N)c(C(F)(F)F)c1` belongs 57%.

Turning to `CC(=O)N1N=C(c2ccccc2)OC1C(=O)NCCc1ccc(C)cc1` (stereo unspecified), the INHIBITION is listed as 34.18%. With `Cc1nc(CNC(=O)NCCC2=CCCC2)oc1C`, the INHIBITION was found to be 67.51%. Take `CCn1c(CN2CCCC(O)(c3ccc(F)cc3)CC2)cnc1SC` (stereo unspecified): the INHIBITION was 49.87%. To `CN(C)C(C(=O)N1CCC(CCO)CC1)c1ccccc1F` (stereo unspecified) belongs 57.34%.

With `CC(C)c1cnc(CN(C)C2CCN(CCCc3cnn(C)c3)C2)o1` (stereo unspecified), the INHIBITION is listed as 59.23%. For the molecule `CN(CC1Cc2ccccc2CN1C)C(=O)CSc1ccccn1` (stereo unspecified), the INHIBITION is on record as 35.54%. Then `Cc1nccn1-c1ccc(C(C)Nc2cnn(C)c(=O)c2Cl)cc1` (stereo unspecified), with 39.58%. Regarding `Cn1nc(Cn2cccn2)c2c1CN(Cc1ccoc1)C2`, the INHIBITION was 15.34%. In the case of `N#CC1(NC(=O)CNCCn2cccn2)CCCCC1`, the INHIBITION turned out to be -45.11%. For the molecule `CC(C)(O)CSCCNC(=O)c1cc(F)ccc1F`, the INHIBITION was determined as 35.56%.

With `CCn1ncc2c1CCCC2NCc1ccc2c(c1)CCO2` (stereo unspecified), the INHIBITION is reported as -7.81%. For `CCc1nnsc1C(=O)NC1CCN(c2ccccn2)CC1`, the INHIBITION is given as 11.97%. Then `O=C(O)[C@@H]1CN(Cc2c[nH]c(CC3CCCC3)n2)C[C@H]1c1ccccn1`, with 50.86%. Then `CCn1c(C)nnc1SCCNC(=O)Cn1cnc2ccccc2c1=O`, with 38.67%; and `Cc1nc(-c2ccsc2)ccc1C(=O)NCCCN1CCOCC1`, with -10.47%. For `CCC(CC)NC(=O)Cn1cc(-c2ccccc2)cn1`, the INHIBITION stood at -9.17%. To `Cc1nc(NC(=O)CN2CCc3c(nc(C(C)C)n3C)C2)sc1C` belongs -1.14%; to `CC(C)c1nn(C)c(N(C)C)c1CNCc1ccnc(N(C)C)c1`, 1.36%; to `c1cnnc(N2CCCC2CNCc2nc(-c3cccs3)no2)c1` (stereo unspecified), -8.75%. To `Cc1cc(C)c(CCNC(=O)CN2CCCN(C(N)=O)CC2)c(C)c1` belongs 66.74%; to `Cc1ncsc1-c1nnc(C2CCN(Cc3cccc(F)c3F)CC2)o1`, 35.56%; to `COCCN1CCC(CNC(=O)C2(c3cccc(C)c3)CC2)C1` (stereo unspecified), 43.79%.

With `CCC[C@H]1CN(S(=O)(=O)c2c(C)noc2C)C[C@@H]1N`, the INHIBITION amounted to 51.31%. On to `Cc1ccc(CNCC2CCCn3ccnc32)s1` (stereo unspecified), for which the INHIBITION is 14.82%. To `CC(=O)N1CCOC2(CCN(C(=O)c3cnoc3C)CC2)C1` belongs -21.09%; to `CNS(=O)(=O)c1ccc(CNC(=O)C2CCCO2)cc1` (stereo unspecified), 52.17%; to `Cc1ccccc1CN1CCCC1c1cccc(Nc2nccs2)n1` (stereo unspecified), 15.61%.

`CCn1cnnc1C1CCN(C(=O)Cc2ccc(OC)c(F)c2)CC1`: the INHIBITION worked out at 77.01%.

`Cc1nc(C)n(CCC(=O)N2CCc3ncc(Cl)cc3C2)n1`: the INHIBITION is 40.31%.
